{"source": "PubChem BioAssay (NCATS)", "key": {"[1]": {"biological_target": "Cellular tumor antigen p53 (Homo sapiens) (UniProt P04637)", "sequence (P04637 whole entry, looked up)": "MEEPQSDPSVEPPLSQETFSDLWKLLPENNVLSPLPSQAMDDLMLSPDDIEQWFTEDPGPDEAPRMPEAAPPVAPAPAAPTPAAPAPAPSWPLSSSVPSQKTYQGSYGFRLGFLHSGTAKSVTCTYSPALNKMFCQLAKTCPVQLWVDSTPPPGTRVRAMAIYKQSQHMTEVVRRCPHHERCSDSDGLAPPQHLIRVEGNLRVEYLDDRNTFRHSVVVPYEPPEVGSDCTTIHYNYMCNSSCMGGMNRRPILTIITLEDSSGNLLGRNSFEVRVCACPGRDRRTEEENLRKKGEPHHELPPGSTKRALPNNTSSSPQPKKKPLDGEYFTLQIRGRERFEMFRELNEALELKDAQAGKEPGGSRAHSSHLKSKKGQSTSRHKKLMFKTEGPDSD", "assay": "Primary qHTS for small molecule compounds that upregulate eGFP-tagged delta133p53alpha (in N-terminal) cells. (AID 2060322); further: nearly all actives have a fitted effect of over 75% in size; further: potency means the concentration at half of the fitted maximal effect; on activation: series mostly up to about 56 µM", "conditions": "NCI-H358 eGFP-delta133p53alpha fluorescence, 24 h; activation: hits give high values", "procedure,_shortened": "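NCI-H358 cells pre-induced 24 h with 10 ng/ml doxycycline for eGFP-delta133p53alpha, plated dox-free and exposed 24 h at 37C to titrated compounds. Fixed, Hoechst-stained; gated GFP peak intensity by laser scanning cytometry, normalized to DMSO (0%) and 57.5 uM 5-azacytidine (100%).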"}, "[2]": {"biological_target": "Aldehyde dehydrogenase, mitochondrial (Homo sapiens) (UniProt P05091)", "assay": "qHTS for Inhibitors of the Aldehyde Dehydrogenase Family (ALDH2) Primary screen (AID 2061308); further: nearly all actives have a fitted effect of over 55% in size"}, "[3]": {"biological_target": "Retinaldehyde dehydrogenase 3 (Homo sapiens) (UniProt P47895)", "assay": "qHTS for Inhibitors of the Aldehyde Dehydrogenase Family (ALDH1A3) Validation screen (AID 2061312); further: nearly all actives have a fitted effect of over 45% in size"}, "[4]": {"biological_target": "Retinaldehyde dehydrogenase 3 (Homo sapiens) (UniProt P47895)", "assay": "qHTS for Inhibitors of the Aldehyde Dehydrogenase Family (ALDH1A3) Primary screen (AID 2061315)"}, "[5]": {"assay": "BET inhibitor-based combinations targeting novel dependencies in MECOM-rearranged (r) AML: SET-2 cell line (AID 2202231); further: nearly all actives have a fitted effect of over 35% in size; further: potency means the concentration at half of the fitted maximal effect", "conditions": "SET-2 AML cells viability, CellTiter-Glo luminescence, 48 h; viability: hits give low values, concentration not given here", "procedure,_shortened": "(§1)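 500 cells/well; 11-pt dose curve; 48 h, standard incubator; CellTiter-Glo luminescence after 15 min RT; DMSO/empty-well normalization; AUC plus Z-AUC (mean-centered within each line).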"}, "[6]": {"assay": "BET inhibitor-based combinations targeting novel dependencies in MECOM-rearranged (r) AML: OCI-AML3 cell line (AID 2202232)", "conditions": "Potency: OCI-AML3 viability", "procedure,_shortened": "as §1"}, "[7]": {"assay": "BET inhibitor-based combinations targeting novel dependencies in MECOM-rearranged (r) AML: MV-4-11 cell line (AID 2202233)", "procedure,_shortened": "(§2)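 Cells were plated at 500 per well and exposed to each drug across an 11-point dose range for 48 hr at standard incubator conditions. Viability was read by CellTiter-Glo luminescence, and activity was expressed as AUC and per-cell-line Z-transformed AUC.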"}, "[8]": {"assay": "BET inhibitor-based combinations targeting novel dependencies in MECOM-rearranged (r) AML: HNT-34 cell line (AID 2202234)", "procedure,_shortened": "as §2"}, "[9]": {"assay": "BET inhibitor-based combinations targeting novel dependencies in MECOM-rearranged (r) AML: UCSD-AML1 cell line (AID 2202235)", "procedure,_shortened": "as §2"}, "[10]": {"assay": "BET inhibitor-based combinations targeting novel dependencies in MECOM-rearranged (r) AML: AML-194 cell line (AID 2202237)", "procedure,_shortened": "as §1"}, "[11]": {"assay": "BET inhibitor-based combinations targeting novel dependencies in MECOM-rearranged (r) AML: AML-191 cell line (AID 2202236)", "procedure,_shortened": "as §1"}}, "note": "“And” between values parts separate entries of the source, which are not always exact repeats. Equal entries are not always repeated. Results filed as inconclusive are left out. Where a call stands in place of a potency, no number is given. Values without a mark were called inactive. The source made the active and inactive calls. The call rests on the fitted dose curve; in most records, active means well fitted curve in the direction sought with a large enough effect; inconclusive means small, poorly fitted or top-dose-only effect, or another doubt; inactive means no such curve, though single readings can be large; an effect the other way counts as inactive or inconclusive. Wherever Potency is given: potency means the concentration at half of the fitted maximal effect. Wherever viability, % of control is given: nearly all actives have a fitted effect of over 45% in size.", "data": [{"smiles": "Fc1ccc(CNc2ncnc3ccc(F)cc23)cc1", "values": [{"measurement": "activation", "setting": "[1]", "result": "-0.393% and 5.25%"}, {"measurement": "Potency", "setting": "[2]", "result": "inactive"}, {"measurement": "Potency", "setting": "[3]", "result": "inactive"}, {"measurement": "Potency", "setting": "[4]", "result": "inactive"}, {"measurement": "Potency", "setting": "[5]", "result": "2.63 µM (active)"}, {"measurement": "Potency", "setting": "[6]", "result": "4.17 µM (active)"}, {"measurement": "Potency", "setting": "[7]", "result": "5.9 µM (active)"}, {"measurement": "Potency", "setting": "[8]", "result": "16.6 µM (active)"}, {"measurement": "Potency", "setting": "[9]", "result": "inactive"}, {"measurement": "Potency", "setting": "[10]", "result": "inactive"}]}, {"smiles": "Cn1c(CNc2ccc(C(=N)N)cc2)nc2cc(C(=O)N(CCC(=O)O)c3ccccn3)ccc21", "values": [{"measurement": "activation", "setting": "[1]", "result": "22.7% and -0.477%"}, {"measurement": "Potency", "setting": "[2]", "result": "inactive"}, {"measurement": "Potency", "setting": "[3]", "result": "inactive"}, {"measurement": "Potency", "setting": "[4]", "result": "inactive"}, {"measurement": "viability", "setting": "[5]", "result": 116, "unit": "%"}, {"measurement": "viability (% of control)", "setting": "[6]", "result": "119% [at 0.315 µM]"}, {"measurement": "viability, % of control", "setting": "[7]", "result": "133% [at 0.315 µM]"}, {"measurement": "viability (% of control)", "setting": "[8]", "result": "104% [at 0.315 µM]"}, {"measurement": "viability (% of control)", "setting": "[11]", "result": "101% [at 0.315 µM]"}, {"measurement": "viability (% of control)", "setting": "[10]", "result": "118% [at 0.315 µM]"}]}, {"smiles": "Cc1nc(Nc2n[nH]c3c2CN(C(=O)N[C@H](CN(C)C)c2ccccc2)C3(C)C)c2sccc2n1", "values": [{"measurement": "Potency", "setting": "[1]", "result": "10.7 µM (active)"}, {"measurement": "Potency", "setting": "[2]", "result": "inactive"}, {"measurement": "Potency", "setting": "[3]", "result": "inactive"}, {"measurement": "Potency", "setting": "[4]", "result": "inactive"}, {"measurement": "Potency", "setting": "[5]", "result": "1.48 µM (active)"}, {"measurement": "Potency", "setting": "[6]", "result": "0.468 µM (active)"}, {"measurement": "Potency", "setting": "[7]", "result": "0.0235 µM (active)"}, {"measurement": "Potency", "setting": "[8]", "result": "1.18 µM (active)"}, {"measurement": "Potency", "setting": "[9]", "result": "0.148 µM (active)"}, {"measurement": "Potency", "setting": "[11]", "result": "1.18 µM (active)"}, {"measurement": "Potency", "setting": "[10]", "result": "1.66 µM (active)"}]}, {"smiles": "CC(C)N(C[C@H]1O[C@@H](n2cnc3c(N)ncnc32)[C@H](O)[C@@H]1O)C1CC(CCc2nc3ccc(C(C)(C)C)cc3[nH]2)C1", "note": "(some centres undefined)", "values": [{"measurement": "activation", "setting": "[1]", "result": "15.8% and 10%"}, {"measurement": "Potency", "setting": "[2]", "result": "inactive"}, {"measurement": "Potency", "setting": "[3]", "result": "inactive"}, {"measurement": "Potency", "setting": "[4]", "result": "inactive"}, {"measurement": "viability", "setting": "[5]", "result": 125, "unit": "%"}, {"measurement": "Potency", "setting": "[6]", "result": "inactive"}, {"measurement": "Potency", "setting": "[7]", "result": "6.61 µM (active)"}, {"measurement": "Potency", "setting": "[8]", "result": "inactive"}, {"measurement": "Potency", "setting": "[9]", "result": "inactive"}, {"measurement": "Potency", "setting": "[11]", "result": "inactive"}, {"measurement": "Potency", "setting": "[10]", "result": "inactive"}]}, {"smiles": "Cc1nnc(C(C)C)n1C1CC2CCC(C1)N2CCC(NC(=O)C1CCC(F)(F)CC1)c1ccccc1", "note": "(centres undefined)", "values": [{"measurement": "activation", "setting": "[1]", "result": -3.82, "unit": "%"}, {"measurement": "Potency", "setting": "[2]", "result": "inactive"}, {"measurement": "Potency", "setting": "[3]", "result": "inactive"}, {"measurement": "Potency", "setting": "[4]", "result": "inactive"}, {"measurement": "viability", "setting": "[5]", "result": 109, "unit": "%"}, {"measurement": "Potency", "setting": "[6]", "result": "inactive"}, {"measurement": "Potency", "setting": "[7]", "result": "inactive"}, {"measurement": "Potency", "setting": "[8]", "result": "inactive"}, {"measurement": "Potency", "setting": "[9]", "result": "inactive"}, {"measurement": "Potency", "setting": "[11]", "result": "inactive"}, {"measurement": "Potency", "setting": "[10]", "result": "inactive"}]}, {"smiles": "CCC(C)(Oc1ccc(C2(c3ccc(OC(C)(CC)C(=O)O)cc3)CCCCC2)cc1)C(=O)O", "note": "(centres undefined)", "values": [{"measurement": "activation", "setting": "[1]", "result": "-25.7% and 13.4%"}, {"measurement": "Potency", "setting": "[2]", "result": "inactive"}, {"measurement": "Potency", "setting": "[3]", "result": "inactive"}, {"measurement": "Potency", "setting": "[4]", "result": "inactive"}, {"measurement": "viability", "setting": "[5]", "result": 114, "unit": "%"}, {"measurement": "Potency", "setting": "[6]", "result": "inactive"}, {"measurement": "Potency", "setting": "[7]", "result": "inactive"}, {"measurement": "Potency", "setting": "[8]", "result": "inactive"}, {"measurement": "Potency", "setting": "[9]", "result": "inactive"}, {"measurement": "Potency", "setting": "[11]", "result": "inactive"}, {"measurement": "Potency", "setting": "[10]", "result": "inactive"}]}]}
